This note sets out measurements from the supplement of paper PMC6555819.

The experiment concerns VDR:RXRa (NR concentration 270 nM, RXRa partner concentration 90 nM). The experiment can be described thus: PBM binding z-score (relative to random genomic background probes); higher = stronger binding; sequences stand for … in GC…GCGATTGACAGCGTAGAATGAAGG
The procedure: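 Protein-binding microarray (Agilent 4x180K custom design, double-stranded 60-nt probes: 5' GC cap, 34-nt variable region, 24-nt constant primer region; full probe sequence given). Purified or IVT nuclear receptor:RXRα heterodimers (3:1 NR:RXRα, mostly 270:90 nM) or homodimers were incubated for 1 h in PBS with 2% milk and no ligand, then detected with Alexa488 antibodies. Fluorescence from o1-orientation probes (~5 replicates averaged) was converted to z-scores against 500 random hg19 background probes. Variable regions are seed direct-repeat (DR0–DR5) sites, all their single-nucleotide variants and half-site ablations.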
Sequence CTATGTGGGTTAAGGGGGTCATTCAGTTTGAAAG gave a PBM binding z-score of 7.5.

The sequence ATATGTAGGTTACATCCGGGTCATCCAGGCTATG yielded a PBM binding z-score of 4.14.

Regarding CGTCCAAGGTCATAGGAGGTCAATGAAGACAGAT, the PBM binding z-score amounted to 7.01.

On to TGTCAAAGTTCAAAGGTTACGTAAGTATCCACAC, for which the PBM binding z-score was 6.4.

CGAACGAGGTCATTGACAGGACAGTGAATAGTAA: the PBM binding z-score is 5.64.

Sequence CCGAATAGGTTACGAGGGGGCATTCAGTGCGAAT gave a PBM binding z-score of 5.89.

With CGAACTAGGTCATTGACAGGACAATGAATAGTAA, the PBM binding z-score is 2.62.

For ATATGTAGGTTATCGGGTCATACAGTTTGCGCAT, the PBM binding z-score was 5.13.

Sequence CGAACTAGGTCAAGGGACAGTGAAAGGCGACGTA returned a PBM binding z-score of 0.899.

AGAATGAGATTACCAAAGATCAGGGAAACGCTTG displayed a PBM binding z-score of -0.0977.

For CGAACTAGGTCACCCAGGACAGTGAATACATTGA, the PBM binding z-score was 4.43.

On to CCTAGTGGGCCAAGGTCATTGATCAGTCAAAGCA, for which the PBM binding z-score is 3.33.

As to AACGAAAGGTCGAAGGTGAGTATACCCACCCGAA, the PBM binding z-score is 2.9.

In the case of ATATGTAGGTTAAGCGTCATTCAGGTTGGTTCGC, the PBM binding z-score amounted to 0.888.

CAAACTAGGTCAAGGTCTAAGTCGGTTTGTGCCA yielded a PBM binding z-score of 1.95.

CGTCAAAGGTCAACTAAGGTAACGTAAAGCACGC gave a PBM binding z-score of 6.2.

As for CGAACTAGGTCTAAGGACAGTGAAAGGCGACGTA, the PBM binding z-score was -0.556.

As for AAAACAGGGTCATCGTAGGCCAGAGTACGCACAG, the PBM binding z-score came to 5.38.

The sequence GATACGGGGTCAAGGCCAGAGTACGCGTATTGAT returned a PBM binding z-score of 6.27.

In turn, CCTGCGAGGTCATGGTCAGCTAATCTACAGTATG showed a PBM binding z-score of 5.17.

CCTTACGGGTCACTCCAGGTCATAGCATCGGAGT: the PBM binding z-score was 5.95.

The sequence TTACCAAGGTCAAAGGTCGTTGATGCACGCCTTG yielded a PBM binding z-score of 6.42.

For CGTCCAAGGTCTAGGTCAGTGAAAGAGACTCGAA, the PBM binding z-score is 0.105.

CCTACTGGGCCGTTCAGAGGTCATTGATCATATG came in with a PBM binding z-score of 3.58.

The sequence CGAACTAGGTCAAGGACAGTAAATCTCCGCACGC showed a PBM binding z-score of 1.33.

With AGTCAAAGGTCATCTAGGTAACGTAAGATATGCT, the PBM binding z-score was 6.04.

On to CGTCAAAGTCCAAGGTAACGTAACAGAAAGCAGC, for which the PBM binding z-score is -0.137.

The sequence CTATGTAGGTTAGGGGGGTCATTCAGTTTGAAAG had a PBM binding z-score of 7.68.

For AATACAGGGTAACTAGGCCAGAGTAGGTACGAAT, the PBM binding z-score came out at 0.199.

CGTCCAAGGTTAAGGTCAGTGAAAGAGACTCGAA returned a PBM binding z-score of 2.5.

Take ATCGAAAGGTCCAAGGTGAGTATACCCACCCGAA: the PBM binding z-score turned out to be 0.423.

In turn, CACACTAGGTCACAGAGGTCAAAGTCCGTGCGTA displayed a PBM binding z-score of 8.14.

Consider ATATGTAGTTTATCGGGTCATTCAGTTTGCGCAT, for which the PBM binding z-score worked out at 5.19.

On to CGAACTAGGTCGAGGACAGTGAATCTCCGCACGC, for which the PBM binding z-score came to 0.0505.

GCTGCTAGGTCAACTGATGGCCAGCTAAAGCTCG displayed a PBM binding z-score of 1.14.

TAGCCTAGGTCATTCAGGGGCCACTATAGAAAGC: the PBM binding z-score was found to be 3.95.

As to CTATGTAGGTTAAGGGAGTCATTCAGTTTGAAAG, the PBM binding z-score came out at 1.94.

The sequence TAGCCGAGGTCATTCAGGGGCCAGTATAGAAAGC gave a PBM binding z-score of 5.89.

Sequence CGTTCAAGGTCAAAGGTCAGTGAAGAGATGACGG yielded a PBM binding z-score of 6.9.

The sequence AGTCAAACTTCAGGACGAGGTAACGTAAAGCACG came in with a PBM binding z-score of -0.131.
